# Measurements as given in the supplement of paper PMC7858590.
# Values joined by “and” are separate entries in the source; they are usually repeats but may differ in a detail not shown here. Equal entries are not always repeated. ± gives the standard deviation of the averaged measurements. In all, about 3,800 compounds were measured (“cell shape (eccentricity) Z-score vs DMSO control”: median about 1.1, lowest 2% from about -4.7 on). What follows is part of a selection rich in the lowest values, with near analogues and random picks from the rest.
# Tested on: human monocyte-derived macrophages (M0)
# Assay: cell shape (eccentricity) Z-score vs DMSO control; higher = more elongated, M2-like morphology
# Details: 20 µM; 24 h; macrophage state: M0 (M-CSF)
# Procedure: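 Primary human monocyte-derived macrophages (M-CSF differentiated, pooled from 4 donors, 5000 cells/well in 384-well plates) were treated with each compound at 20 uM for 24 h, then fixed and stained with phalloidin/DAPI and imaged on an Opera Phenix (6 fields, about 1000 cells/well). Cell eccentricity was measured with CellProfiler, and a Z-score (t-test) was computed against 4 DMSO control wells in the same row. Negative values mean round (M1-like) cells and positive values mean elongated (M2-like) cells; the paper's hit cutoffs are Z <= -4 (M1) and Z >= 6 (M2). Scale: negative = round, M1-like.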
row,Compound,cell shape (Z-score)
1,COc1ccc(C2Oc3cc(OC)ccc3CC2O)cc1 (centres undefined),1.66 ± 1.2
2,Oc1ccc(-c2nc(-c3ccc(F)cc3)c(-c3ccncc3)[nH]2)cc1,-5.27
3,CC1OC(OC2C(CO)OC(OC(=O)[C@]34CCC(C)(C)CC3C3=CCC5[C@@]6(C)CC[C@H](OC7OC(C)C(OC8OCC(O)(COC9OCC(O)C(OC%10OCC(OC%11OCC(O)(CO)C%11O)C(O)C%10O)C9O)C8O)C(O)C7O)C(C)(C)C6CC[C@@]5(C)[C@]3(C)CC4)C(O)C2O)C(O)C(O)C1O (some centres undefined),2.74
4,C=C1CC(O)C2C(=C)C(=O)OC2C2C(=C)C(OC3OC(CO)C(O)C(OC(=O)/C=C/c4ccc(O)c(O)c4)C3O)CC12 (centres undefined),-1.95
5,O=C1c2ccccc2CCC1CNCCc1ccc(O)cc1 (centres undefined),2.69
6,Cc1cc(O)c(C)c2c1Oc1c(C)c(O)cc(C)c1C(=O)O2,-6.49
7,CO[C@@]12[C@H](COC(N)=O)C3=C(C(=O)C(C)=C(N)C3=O)N1C[C@@H]1N[C@@H]12,-1.43 ± 4
8,O=c1c(O)c(-c2ccccc2)oc2ccccc12,1.62
9,COc1cc2c(c(OC)c1)C(=O)OC(C)C2 (centres undefined),-2.38
10,CC(=O)O[C@H]1[C@H](Oc2ccccc2COC(=O)C2(O)C=CCCC2=O)O[C@H](CO)[C@@H](O)[C@@H]1O (some centres undefined),1.32
11,N=C(N)Nc1ccc(Cl)cc1,0.554
12,O=C(O)/C=C/c1ccccc1O[C@@H]1O[C@H](CO)[C@@H](O)[C@H](O)[C@H]1O,1.56
13,O=C(O)c1cc2cc(OCc3ccccc3)ccc2[nH]1,1.63
14,O=C(Nc1ccccc1)c1cc([N+](=O)[O-])ccc1Cl,-1.03
15,C=C1CC[C@@H]2[C@](C)(CO)[C@H](O)CC[C@@]2(C)[C@@H]1CC(O)C1=CCOC1=O (some centres undefined),-2.2 ± 3.4
16,C=C(NC(=O)C(=C)NC(=O)c1csc(C2=N[C@H]3c4csc(n4)[C@H]4NC(=O)c5csc(n5)[C@H]([C@@](C)(O)[C@@H](C)O)NC(=O)[C@H]5CSC(=N5)C(=CC)NC(=O)[C@H]([C@@H](C)O)NC(=O)c5csc(n5)[C@]3(CC2)NC(=O)[C@H](C)NC(=O)C(=C)NC(=O)[C@H](C)NC(=O)[C@H](C(C)CC)N[C@@H]2C=Cc3c([C@H](C)O)cc(nc3[C@H]2O)C(=O)O[C@@H]4C)n1)C(N)=O (some centres undefined),-6.13
17,CC1(C)CC[C@]2(C(=O)O[C@@H]3O[C@H](CO)[C@@H](O)[C@H](O)[C@H]3O)CC[C@]3(C)C(=CCC4[C@@]5(C)C[C@@H](O)[C@H](O)[C@](C)(CO)C5CC[C@]43C)C2[C@@H]1O (some centres undefined),1.6
18,CC(C)=CCc1c(O)cc(O)c2c1OC(c1ccc(O)c(O)c1)CC2=O (centres undefined),1.24
19,COc1ccc2c(c1OC)OC[C@@H](c1ccc(OC)c(OC)c1OC)C2,2.19
20,COc1c(-c2coc3cc4c(cc3c2=O)CC(O)C(C)(C)O4)ccc2c1C=CC(C)(C)O2 (centres undefined),-0.764
21,CC/C(=C(/CC)c1ccc(O)cc1)c1ccc(O)cc1,1.77
22,O=C(O)CCCN1C(=O)c2cccc3cccc(c23)C1=O,1.83
23,COC(=O)Nc1nc2cc(C(=O)C3CC3)ccc2[nH]1,-3.64

row,Compound,cell shape (Z-score)
1,CO[C@@]12[C@@H]3NC3CN1C1=C(C(=O)C(N)=C(C)C1=O)[C@@H]2COC(N)=O (some centres undefined),-5.51
2,CC(O)CCCc1cc(O)cc(O[C@@H]2O[C@H](CO)[C@@H](O)[C@H](O)[C@H]2O)c1 (some centres undefined),0.302
3,COC1=C(N)C(=O)c2nc(-c3nc(C(=O)O)c(C)c(-c4ccc(OC)c(OC)c4O)c3N)ccc2C1=O,0.0737
4,COC(=O)Nc1nc2cc(SC(C)C)ccc2[nH]1,-4.88 ± 0.16
5,CC(C)C12CC1C(C)(O[C@@H]1O[C@H](CO)[C@@H](O)[C@H](O)[C@H]1O)CC2=O (some centres undefined),1.52
6,COC(=O)[C@@H]1[C@H]2C[C@H]3c4[nH]c5ccccc5c4CCN3C[C@@H]2CC[C@@H]1O,-0.402
7,CC(=O)O[C@@H]1[C@@H](O)[C@H](C)O[C@@H](O[C@H]2[C@@H]3C=CO[C@@H](O[C@@H]4O[C@H](CO)[C@@H](O)[C@H](O)[C@H]4O)[C@@H]3[C@@]3(CO)O[C@@H]23)[C@@H]1OC(=O)/C=C/c1ccc(O)cc1,-0.936 ± 2.8
8,c1ccc2cc(C3=NCCN3)ncc2c1,-4.69
9,COc1cc2c(c(O)c1OC)C(=O)CC(c1ccc(O)cc1)O2 (centres undefined),0.892
10,COc1cc(C)c(C(=O)O[C@H]2[C@@H](OC(C)=O)[C@H](n3ccc(=O)[nH]c3=O)O[C@@H]2CO)c(OC)c1,1.91 ± 0.92
11,COc1ccc(C(=O)/C=C/c2ccccc2)cc1,3.14
12,Cc1cc(O)cc2oc3cc(O)cc(O)c3c(=O)c12,-1.58
13,CC(C)CC1NC(=O)C(C)NC1=O (centres undefined),-5.83
14,O=C(O)c1ccc(NCc2nc3cc4ccccc4cc3[nH]2)cc1,1.43
15,CCCCc1ccc2[nH]c(NC(=O)OC)nc2c1,-5.71 and -2.34
16,C#CC1(OCC(O)CN2CCN(c3ccccc3OC)CC2)CCCCC1 (centres undefined),-0.311
17,CC(=O)OCC(Cc1ccccc1)NC(=O)C(Cc1ccccc1)NC(=O)c1ccccc1 (centres undefined),0.368
18,c1ccc2nc(C3=NCCN3)ccc2c1,0.187
19,C[C@@H](NC(=O)/C(C#N)=C\c1ccc(O)c(O)c1)c1ccccc1,0.038
20,CC1(C)CC[C@]2(C(=O)O[C@@H]3O[C@H](CO)[C@@H](O)[C@H](O)[C@H]3O)CC[C@]3(C)C(=CCC4[C@@]5(C)C[C@H](O)[C@H](O[C@@H]6O[C@H](C(=O)O)[C@@H](O)[C@H](O)[C@H]6O)[C@@](C)(CO)C5CC[C@]43C)C2C1 (some centres undefined),0.273
21,Cc1ccc2ccc3ccc(C)nc3c2n1,3.48
22,O=C(/C=C/c1ccc(O)cc1)CC(=O)/C=C/c1ccc(O)cc1,-1.34
23,CCCC(=O)Nc1ccc(OCC(O)CNC(C)C)c(C(C)=O)c1 (centres undefined),1.65

row,Compound,cell shape (Z-score)
1,C=C1[C@H]2CC[C@@]3(C)[C@H](c4ccoc4)OC(=O)C[C@]13O[C@H]1C[C@H](O)C(C)(C)[C@H](CC(=O)OC)[C@]12C,-1.66
2,C[C@@H]1CN(CC(=O)Nc2ccc3c(c2)Cc2cccc(-c4cc(=O)cc(N5CCOCC5)o4)c2S3)C[C@H](C)O1,4.22
3,N=C(NCCCCCCNC(=N)NC(=N)Nc1ccc(Cl)cc1)NC(=N)Nc1ccc(Cl)cc1,-6.88
4,Cc1cc(C(C)(C)CC(C)(C)C)ccc1OCCOCC[N+](C)(C)Cc1ccccc1,-4.7
5,O=C(Nc1ccc([N+](=O)[O-])cc1O)Nc1ccccc1Br,-4.95 ± 7.5
6,OCC(O)CN1CCN(c2ccccc2)CC1 (centres undefined),2.29
7,O=C(/C=C/c1ccccc1)CC(=O)/C=C/c1ccccc1,-8.63
8,CC(=O)O[C@H]1CC[C@@]2(C)C(C[C@@H](OC(C)=O)[C@]3(C)C2CC[C@@]2(C)[C@H](c4ccoc4)OC(=O)[C@H]4O[C@]423)C1(C)C (some centres undefined),-2.07
9,O=C(CCCN1CCC(O)(c2ccc(Cl)cc2)CC1)c1ccc(F)cc1,-2.24
10,COc1cc(O)c2c(c1)C(=O)c1cc(C)cc(O)c1C2=O,2.65
11,Cc1cc(O)c2c(c1)C(=O)c1cccc(O)c1C2=O,3.93
12,COc1c(OC)c(O)c2c(=O)c(O)c(-c3ccccc3)oc2c1OC,4.23
13,C=C1C(=O)O[C@@H]2[C@H]3C(CO)=CC(=O)C3=C(C)C[C@H](OC(=O)Cc3ccc(O)cc3)[C@@H]12,-6.23
14,COc1c2c(cc3occ(-c4ccc5c(c4)OCO5)c(=O)c13)OC(C)(C)C=C2,1.71
15,C=C1C(=O)O[C@H]2C1CCC(C)=C1C(=O)C=C(C)[C@@H]12 (some centres undefined),-3.7
16,Cc1cc(O)c2c(c1)C(=O)C1=C(C2=O)C(O)C(O)C(O)C1O (centres undefined),-13.9
17,CCC[C@H](NC(=O)/C(C#N)=C/c1cccc(Br)n1)c1ccccc1,-4.73
18,O=Cc1ccccc1O[C@@H]1O[C@H](CO)[C@H](O)[C@@H](O)[C@H]1O,-0.838
19,c1ccc(-c2n[nH]c3c2oc2ccccc23)cc1,0.646
20,CCCSc1ccc2[nH]c(NC(=O)OC)nc2c1,-3.67
21,COc1ccc2nc(NC(=O)Nc3ccccc3)sc2c1,2.21
22,Nc1ncnc2c1c(-c1cccc(OCc3ccccc3)c1)cn2[C@H]1C[C@H](CN2CCCC2)C1,6.27
23,CC(=O)OCC(=O)[C@@]1(O)CCC2C3C[C@H](C)C4=CC(=O)C=CC4(C)C3[C@@H](O)CC21C (some centres undefined),-2.52

row,Compound,cell shape (Z-score)
1,O=C(Cc1ccc(O)cc1)OC1[C@@H](O)[C@@H](O)C(OC(=O)Cc2ccc(O)cc2)[C@H](O)[C@@H]1O (some centres undefined),2.31
2,NCCCCCc1cnc[nH]1,-0.662
3,COc1ccc(C(=O)CC2(O)C(=O)Nc3c(Cl)ccc(Cl)c32)cc1 (centres undefined),-7.6
4,OC1(c2ccc(Cl)c(C(F)(F)F)c2)CCN(CCCC(c2ccc(F)cc2)c2ccc(F)cc2)CC1,-6.96
5,C[C@@H]1O[C@@H](O[C@@H]2[C@@H](O)[C@H](O[C@@H]3[C@@H](O)[C@@H](O)[C@H](O[C@H]4[C@H](OC(=O)[C@]56CCC(C)(C)C[C@H]5C5=CCC7[C@@]8(C)C[C@H](O)[C@H](O[C@@H]9O[C@H](C(=O)O)[C@@H](O)[C@H](O)[C@H]9O)[C@@](C)(CO)C8[C@H](O)C[C@@]7(C)[C@]5(C)C[C@H]6O)O[C@@H](CO)[C@@H]4O)O[C@H]3C)OC[C@H]2O)[C@H](O)[C@H](O)[C@H]1O (some centres undefined),-6.05
6,CCCCCCCNS(=O)(=O)c1cccc2c(Cl)cccc12,0.986
7,CCCCCC1C(=O)O/C(=C\C(=O)O)C1=O (centres undefined),-1.15
8,CC(=O)Nc1ccc(C(=O)Nc2ccccc2N)cc1,-3.16 ± 2.7
9,Cc1ccc(/C(=C\CN2CCCC2)c2ccccn2)cc1,1.6
10,CN[C@H]1CC[C@@H](c2ccc(Cl)c(Cl)c2)c2ccccc21,-5.32
11,CC1(C)CC[C@@]2(C(=O)O[C@@H]3O[C@H](CO)[C@@H](O)[C@H](O)[C@H]3O)C(C1)C1=CCC3[C@@]4(C)CC[C@@H](O[C@@H]5O[C@H](C(=O)O)[C@@H](O[C@@H]6OC[C@@H](O)[C@H](O)[C@H]6O)[C@H](O)[C@H]5O)C(C)(C)C4CC[C@@]3(C)[C@]1(C)C[C@H]2O (some centres undefined),1.81
12,C[C@H]1CN([C@@H](C)CO)S(=O)(=O)c2ccc(C#Cc3ccccc3F)cc2O[C@H]1CN(C)C(=O)Cc1ccncc1,2.68
13,CCC[C@@H]1C[C@@H](C(=O)NC(C(C)Cl)C2O[C@H](SC)[C@H](O)[C@@H](O)[C@H]2O)N(C)C1 (some centres undefined),3.16
14,CC(C)Cn1cnc2c(N)nc3ccccc3c21,3.03
15,CCC(C)C(=O)O[C@H]1C[C@H](O)C=C2C=C[C@H](C)[C@H](CC[C@@H](O)C[C@@H](O)CC(=O)O)C21 (some centres undefined),-0.754
16,CC(=O)O[C@@H]1CC2C(C)(C)[C@H](O)CC[C@]2(C)C2CC[C@@]3(C)[C@H](c4ccoc4)OC(=O)C4OC43[C@@]21C (some centres undefined),2.33
17,CC(=O)O[C@@H]1[C@@H](O)[C@H](C)O[C@@H](Oc2c(-c3ccc(O)cc3)oc3cc(O[C@@H]4O[C@@H](C)[C@H](O)[C@@H](O)[C@H]4O)cc(O)c3c2=O)[C@@H]1O,1.24
18,Cc1cc(N2CCCCC2)nc2ccccc12,0.281
19,C[C@@H](Oc1cc(-n2cnc3ccc(CN4CCN(C)CC4)cc32)sc1C(N)=O)c1ccccc1C(F)(F)F,3.02
20,CC(C)(C)CC(C)(C)c1ccc(O)c(-n2nc3ccccc3n2)c1,-0.381
